For some of these results: Measured potencies and affinities stand elsewhere.

11 compounds from ChEMBL document CHEMBL3988442, “University of Dundee, Small-Polar-MMV Screening Library” (2021) can be followed below.

Common to all, as to design: scale not given: direction of the effect not stated beside the values
Assay [1] deals with Protein translocase subunit SecA (Escherichia coli (strain K12)) (UniProt P10408). The experiment in a line: Assay to Identify E. coli SecA ATPase Inhibitors. It counts as functional. The settings on record: 30 µM.
Protein translocase subunit SecA (Escherichia coli (strain K12)), sequence (P10408 whole entry): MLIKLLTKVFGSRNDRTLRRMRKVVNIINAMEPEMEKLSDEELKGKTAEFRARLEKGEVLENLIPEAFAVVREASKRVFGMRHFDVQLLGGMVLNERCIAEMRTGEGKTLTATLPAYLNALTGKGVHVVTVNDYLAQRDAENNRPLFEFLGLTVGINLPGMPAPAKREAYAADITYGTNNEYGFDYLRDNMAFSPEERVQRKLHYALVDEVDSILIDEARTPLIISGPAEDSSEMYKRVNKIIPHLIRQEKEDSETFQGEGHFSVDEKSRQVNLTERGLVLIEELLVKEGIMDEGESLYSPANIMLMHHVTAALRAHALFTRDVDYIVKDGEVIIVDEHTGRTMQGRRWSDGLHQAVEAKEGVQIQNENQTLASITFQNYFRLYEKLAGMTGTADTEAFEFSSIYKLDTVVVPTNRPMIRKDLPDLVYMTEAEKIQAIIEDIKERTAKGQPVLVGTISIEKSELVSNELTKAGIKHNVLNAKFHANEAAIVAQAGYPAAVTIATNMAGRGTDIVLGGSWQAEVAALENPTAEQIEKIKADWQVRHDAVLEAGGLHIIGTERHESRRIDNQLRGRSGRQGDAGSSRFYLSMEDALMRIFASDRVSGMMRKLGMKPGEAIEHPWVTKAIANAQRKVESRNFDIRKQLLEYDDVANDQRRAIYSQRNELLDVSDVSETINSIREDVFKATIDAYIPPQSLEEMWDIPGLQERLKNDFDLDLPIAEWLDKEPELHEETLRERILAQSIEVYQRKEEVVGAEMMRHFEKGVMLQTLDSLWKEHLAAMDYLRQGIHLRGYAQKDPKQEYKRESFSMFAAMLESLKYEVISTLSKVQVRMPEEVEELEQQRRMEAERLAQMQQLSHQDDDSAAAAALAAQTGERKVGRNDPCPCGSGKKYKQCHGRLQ
The target of assay [2] is T1, Ubiquitin-activating enzyme e1, putative (Leishmania donovani (strain BPK282A1)) (UniProt E9BSI1).
T1 sequence (whole entry): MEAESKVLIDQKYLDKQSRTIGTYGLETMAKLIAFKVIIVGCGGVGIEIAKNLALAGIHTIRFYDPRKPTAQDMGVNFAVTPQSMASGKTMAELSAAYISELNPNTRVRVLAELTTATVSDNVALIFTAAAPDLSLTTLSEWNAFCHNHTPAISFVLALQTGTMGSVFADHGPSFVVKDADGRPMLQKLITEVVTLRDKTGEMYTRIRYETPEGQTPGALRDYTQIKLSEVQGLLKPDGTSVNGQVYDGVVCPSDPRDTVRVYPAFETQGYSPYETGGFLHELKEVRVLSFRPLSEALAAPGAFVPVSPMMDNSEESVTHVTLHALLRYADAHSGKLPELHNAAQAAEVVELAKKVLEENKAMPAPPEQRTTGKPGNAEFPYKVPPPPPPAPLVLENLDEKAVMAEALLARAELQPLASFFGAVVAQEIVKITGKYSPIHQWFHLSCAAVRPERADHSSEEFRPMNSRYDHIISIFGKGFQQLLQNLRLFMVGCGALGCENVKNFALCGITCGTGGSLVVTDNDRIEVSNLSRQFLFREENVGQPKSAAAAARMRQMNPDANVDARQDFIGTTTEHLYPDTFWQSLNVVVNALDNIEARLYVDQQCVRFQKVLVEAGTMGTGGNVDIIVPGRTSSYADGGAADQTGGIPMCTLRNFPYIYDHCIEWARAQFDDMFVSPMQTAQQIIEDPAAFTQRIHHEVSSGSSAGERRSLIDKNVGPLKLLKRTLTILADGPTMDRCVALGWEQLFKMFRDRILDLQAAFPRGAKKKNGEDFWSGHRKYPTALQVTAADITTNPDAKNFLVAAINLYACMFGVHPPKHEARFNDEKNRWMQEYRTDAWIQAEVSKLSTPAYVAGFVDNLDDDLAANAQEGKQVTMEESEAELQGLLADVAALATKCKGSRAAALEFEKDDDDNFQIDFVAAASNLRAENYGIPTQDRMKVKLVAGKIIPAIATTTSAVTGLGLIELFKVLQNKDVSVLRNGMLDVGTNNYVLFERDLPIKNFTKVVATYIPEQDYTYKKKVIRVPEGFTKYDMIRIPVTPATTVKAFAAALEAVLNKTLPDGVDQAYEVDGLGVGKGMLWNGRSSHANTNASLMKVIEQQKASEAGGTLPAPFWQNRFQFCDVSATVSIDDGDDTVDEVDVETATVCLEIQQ
Description: Leishmania donovani Ubiquitin Activating Enzyme (LdE1). It is filed as functional. The settings on record: 30 µM.

Assay [3] deals with AMP-activated protein kinase, AMPK (Homo sapiens) (UniProt P54646+O43741+P54619+Q9UGJ0+Q9Y478+Q13131+Q9UGI9). The experiment in a line: AMP-dependent Kinase enzyme assay. An in vitro enzyme assay that detects ADP turnover that is directly proportional to AMPK activity. This uses naive AMPK that is activated during the assay with MK-8722. It is filed as functional. The settings on record: 30 µM.

Assay [4] deals with Sialic acid-binding Ig-like lectin 9 (Homo sapiens) (UniProt Q9Y336). Description: Hs-Siglec9 ALPHAscreen SOP 20170721. The settings on record: 10 µM.
Sialic acid-binding Ig-like lectin 9 (Homo sapiens), sequence (Q9Y336 whole entry): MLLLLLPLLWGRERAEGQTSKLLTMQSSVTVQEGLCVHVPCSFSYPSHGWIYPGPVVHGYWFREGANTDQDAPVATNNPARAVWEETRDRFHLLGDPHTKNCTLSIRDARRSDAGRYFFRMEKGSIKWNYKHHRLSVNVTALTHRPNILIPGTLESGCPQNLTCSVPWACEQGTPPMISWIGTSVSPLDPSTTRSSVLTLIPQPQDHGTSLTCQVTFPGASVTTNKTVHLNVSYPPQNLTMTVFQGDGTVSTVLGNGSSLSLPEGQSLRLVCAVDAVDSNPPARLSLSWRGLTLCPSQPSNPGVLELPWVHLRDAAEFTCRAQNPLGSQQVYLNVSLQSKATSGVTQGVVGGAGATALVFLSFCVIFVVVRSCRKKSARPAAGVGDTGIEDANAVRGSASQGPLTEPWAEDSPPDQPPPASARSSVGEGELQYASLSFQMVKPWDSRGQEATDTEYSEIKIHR
A further assay concerns Trypanosoma cruzi. Description: Trypanosoma cruzi phosphomannomutase and mannose-1-phosphate guanylyltransferase assay. The settings on record: 10 µM. It counts as functional.
Assay [5] concerns the target T2, Arginase-2, mitochondrial (Homo sapiens) (UniProt P78540).
T2 sequence (whole entry): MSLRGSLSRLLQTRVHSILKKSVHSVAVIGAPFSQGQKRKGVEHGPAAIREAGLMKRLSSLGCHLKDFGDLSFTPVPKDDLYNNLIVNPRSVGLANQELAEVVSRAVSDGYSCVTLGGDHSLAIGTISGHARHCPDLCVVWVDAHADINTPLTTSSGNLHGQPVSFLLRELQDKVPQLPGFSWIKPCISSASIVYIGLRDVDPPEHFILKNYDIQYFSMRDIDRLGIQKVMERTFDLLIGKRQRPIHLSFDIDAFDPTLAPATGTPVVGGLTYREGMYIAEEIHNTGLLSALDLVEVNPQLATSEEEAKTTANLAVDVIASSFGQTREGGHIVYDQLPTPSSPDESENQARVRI
Description: in vitro enzyme assay to detect the production of urea directly proportional to the activity of Arginase II. Also: in the data most compounds retested in dose-response had high values. It is filed as functional. The settings on record: 33.3 µM.

Assay [6] deals with T3, Proteasome subunit beta (Trypanosoma cruzi) (UniProt O96673).
T3 sequence (whole entry): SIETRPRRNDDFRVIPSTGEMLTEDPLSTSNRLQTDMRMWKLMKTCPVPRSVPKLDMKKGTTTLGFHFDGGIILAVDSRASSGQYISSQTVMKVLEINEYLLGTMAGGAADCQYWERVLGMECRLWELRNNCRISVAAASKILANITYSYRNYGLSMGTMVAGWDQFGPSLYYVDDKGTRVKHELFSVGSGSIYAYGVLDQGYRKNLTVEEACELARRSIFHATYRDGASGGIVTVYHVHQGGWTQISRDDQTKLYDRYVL
The experiment in a line: Trypanosoma cruzi proteasome chymotrypsin-like activity (TcProtChymo) assay. Also: in the data most compounds retested in dose-response had high values. It is filed as functional. Particulars: 9.37 µM.

The species entered for a further assay is Homo sapiens. The experiment in a line: To identify inhibition of the IFN signalling (Jak-Stat) pathway via expression of an eGFP reporter gene under the control of an IFN-stimulated response element (ISRE) containing MxA promoter. It counts as functional. Particulars: 30 µM. For orientation: A reporter such as luciferase makes a cellular process visible.

The target of assay [7] is T4, Tyrosyl-tRNA synthetase, putative (Trypanosoma cruzi (strain CL Brener)) (UniProt Q4DSP6).
T4 sequence (whole entry): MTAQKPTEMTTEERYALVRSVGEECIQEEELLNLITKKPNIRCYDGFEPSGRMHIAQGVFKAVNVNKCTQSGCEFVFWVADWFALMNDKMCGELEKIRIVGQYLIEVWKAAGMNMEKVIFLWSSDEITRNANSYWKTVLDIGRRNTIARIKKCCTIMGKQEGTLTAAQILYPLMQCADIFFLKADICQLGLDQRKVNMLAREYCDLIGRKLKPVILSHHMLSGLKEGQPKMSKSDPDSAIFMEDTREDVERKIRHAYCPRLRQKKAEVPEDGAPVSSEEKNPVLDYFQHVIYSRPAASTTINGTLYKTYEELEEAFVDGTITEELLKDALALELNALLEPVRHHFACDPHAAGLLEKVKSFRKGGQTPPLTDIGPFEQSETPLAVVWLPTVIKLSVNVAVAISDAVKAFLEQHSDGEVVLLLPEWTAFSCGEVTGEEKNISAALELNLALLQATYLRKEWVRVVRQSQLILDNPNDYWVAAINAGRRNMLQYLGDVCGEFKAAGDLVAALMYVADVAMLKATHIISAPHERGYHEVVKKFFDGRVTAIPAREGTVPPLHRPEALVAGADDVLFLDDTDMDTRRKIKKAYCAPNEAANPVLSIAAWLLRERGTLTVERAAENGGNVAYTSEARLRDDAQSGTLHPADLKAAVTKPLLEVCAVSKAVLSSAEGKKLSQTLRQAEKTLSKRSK
Description: Trypanosoma cruzi tyrosyl tRNA synthetase (TcYRS) _High Tyrosine SOP. Also: in the data most compounds retested in dose-response had high values. It is filed as functional. The settings on record: 30 µM.

Assay [8] concerns the target T4, Tyrosyl-tRNA synthetase, putative (Trypanosoma cruzi (strain CL Brener)). The experiment in a line: Trypanosoma cruzi tyrosyl tRNA synthetase (TcYRS) SOP. It is filed as functional. The settings on record: 30 µM.
Assay [9] addresses Chromo domain-containing protein 1 (Saccharomyces cerevisiae (strain ATCC 204508 / S288c) (Baker's yeast)) (UniProt P32657). Description: ScCHD-1 Enzyme Inhibition Assay. Also: in the data most compounds retested in dose-response had high values. It is filed as functional. The settings on record: 30 µM.

Chromo domain-containing protein 1 (Saccharomyces cerevisiae (strain ATCC 204508 / S288c) (Baker's yeast)), sequence (P32657 whole entry, the tested form may be a part): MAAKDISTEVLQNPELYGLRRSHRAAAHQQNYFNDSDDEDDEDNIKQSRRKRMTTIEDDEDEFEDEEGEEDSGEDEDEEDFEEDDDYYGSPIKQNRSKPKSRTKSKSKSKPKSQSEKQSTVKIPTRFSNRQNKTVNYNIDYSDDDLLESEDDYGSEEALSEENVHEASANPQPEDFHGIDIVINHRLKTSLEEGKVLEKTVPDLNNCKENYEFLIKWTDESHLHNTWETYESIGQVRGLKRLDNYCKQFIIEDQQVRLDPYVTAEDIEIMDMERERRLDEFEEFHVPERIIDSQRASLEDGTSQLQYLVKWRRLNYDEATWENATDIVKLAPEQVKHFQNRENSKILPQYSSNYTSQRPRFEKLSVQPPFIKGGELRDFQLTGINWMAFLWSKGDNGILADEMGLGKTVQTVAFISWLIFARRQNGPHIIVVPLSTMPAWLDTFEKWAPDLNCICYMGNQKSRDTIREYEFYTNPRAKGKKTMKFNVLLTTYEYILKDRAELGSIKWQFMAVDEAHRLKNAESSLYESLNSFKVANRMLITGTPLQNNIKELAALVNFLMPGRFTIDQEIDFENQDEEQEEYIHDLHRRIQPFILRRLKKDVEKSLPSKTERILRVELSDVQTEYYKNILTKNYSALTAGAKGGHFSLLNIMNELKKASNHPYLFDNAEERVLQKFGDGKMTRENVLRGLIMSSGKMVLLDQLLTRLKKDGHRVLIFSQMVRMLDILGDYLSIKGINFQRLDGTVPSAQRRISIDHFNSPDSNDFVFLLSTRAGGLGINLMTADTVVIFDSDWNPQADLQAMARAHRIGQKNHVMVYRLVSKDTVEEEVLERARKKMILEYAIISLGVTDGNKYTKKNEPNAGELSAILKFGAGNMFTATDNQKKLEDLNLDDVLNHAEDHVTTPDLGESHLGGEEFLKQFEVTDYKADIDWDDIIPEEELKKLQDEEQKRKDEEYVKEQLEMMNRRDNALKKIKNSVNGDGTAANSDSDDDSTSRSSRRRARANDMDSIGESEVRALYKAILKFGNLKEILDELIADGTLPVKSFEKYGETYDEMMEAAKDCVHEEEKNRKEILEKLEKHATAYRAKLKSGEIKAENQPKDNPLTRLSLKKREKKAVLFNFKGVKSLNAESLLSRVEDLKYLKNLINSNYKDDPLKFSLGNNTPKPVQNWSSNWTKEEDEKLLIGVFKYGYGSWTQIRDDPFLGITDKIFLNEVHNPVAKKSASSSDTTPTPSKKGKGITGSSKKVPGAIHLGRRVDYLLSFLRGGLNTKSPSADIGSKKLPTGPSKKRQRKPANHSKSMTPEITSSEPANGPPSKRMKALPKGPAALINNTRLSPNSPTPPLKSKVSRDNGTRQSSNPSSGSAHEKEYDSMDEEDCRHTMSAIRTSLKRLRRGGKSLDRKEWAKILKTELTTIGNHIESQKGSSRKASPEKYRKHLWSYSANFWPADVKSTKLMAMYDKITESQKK

As for `O=C(c1cccnc1)N1C[C@@H]2CC[C@H](C1)N(Cc1cccc(Cl)c1F)C2`, the Percent Effect in [1] is -2.44%; in [2], 8.22%; in assay [3], 11.4%; in [4], 4.43%; in the assay on Trypanosoma cruzi, -0.588%; in assay [5] it was 5%. For the same compound, the Percent Effect in [6] is 10.8%; in the assay listed under Homo sapiens, 8.1%; in assay [7] it was 9.68%; in assay [8], 22.5%; in [9], -3.1%.

As to `CCC(C)NC(=O)Cc1c(C)nc2c(c1C)c(=O)[nH]n2C` (stereo unspecified), the Percent Effect in assay [1] worked out at 0.22%; in [2], 13%; in assay [3], 1.2%; in assay [4], 14%; in the assay with Trypanosoma cruzi, 3.44%; in assay [5] it was 1.38%. Further, the Percent Effect in [6] is 7.32%; in the assay filed under Homo sapiens it was -10.2%; in assay [7] it was 2.15%; in assay [8], 16.1%; in assay [9] it was -1.16%.

Turning to `CCOc1cccc(CNC(=O)NCC(O)c2cccc(F)c2)c1` (stereo unspecified), the Percent Effect in assay [1] was -5.26%; in assay [2], 16.2%; in assay [3], -2%; in [4] it was 22.6%; in the assay on Trypanosoma cruzi it was 5.75%; in [5], -6.01%. For the same compound, the Percent Effect in assay [6] is -1.44%; in the assay listed under Homo sapiens it was 29.2%; in assay [7] it was 7.39%; in assay [8], 23.5%; in assay [9] it was -11.2%.

In the case of `O=C(NCc1cc[nH]n1)NC1CCCN(c2ncccn2)C1` (stereo unspecified), the Percent Effect in assay [1] was -1.16%; in assay [2] it was 10.5%; in [3], 6.14%; in [4], -0.458%; in the assay on Trypanosoma cruzi, -4.58%; in assay [5], -4.73%. The Percent Effect in [6] is 16%; in the assay filed under Homo sapiens it was -3.24%; in assay [7], 4.25%; in [8] it was 13%; in [9], -5.61%.

`Cc1ccc2c(c1)c(CNC(=O)C1CC(=O)N(C3CCCC3)C1)nn2C` (stereo unspecified): the Percent Effect in [1] is 1.21%; in assay [2], 0%; in assay [3] it was 4.01%; in [4] it was 6.8%; in the assay with Trypanosoma cruzi, -7.34%; in assay [5] it was -1.43%. The Percent Effect in [6] was 21%; in the assay filed under Homo sapiens it was 10%; in [7], 3.7%; in assay [8] it was 0%; in [9], -5.94%.

Turning to `CC(C)Nc1nc(N2CCOCC2)nc2c1CN(Cc1ccoc1)CC2`, the Percent Effect was -4.76% in [1]; 5.33% in assay [2]; 12.8% in [3]; 1.46% in [4]; -1.97% in the assay with Trypanosoma cruzi; 6.76% in [5]. Moreover, the Percent Effect in assay [6] is 7.84%; in the assay filed under Homo sapiens, 8.61%; in [7], 7.45%; in assay [8] it was 16.7%; in assay [9], -3.95%.

`Cn1ccnc1CN1CC[C@@H](NS(C)(=O)=O)[C@@H]1Cc1cccnc1`: the Percent Effect is -2.5% in assay [1]; 8.11% in assay [2]; -0.0396% in [3]; -7.99% in assay [4]; -6.35% in the assay with Trypanosoma cruzi; -2.23% in assay [5]. In addition, the Percent Effect in assay [6] is 18.6%; in the assay filed under Homo sapiens it was 11.3%; in assay [7], 2.16%; in [8] it was 10.3%; in assay [9], -5.81%.

Consider `COCCn1cc2c(n1)C(CNCc1ccco1)OCC2` (stereo unspecified), for which the Percent Effect in assay [1] is -7.4%; in assay [2], -2.7%; in assay [3] it was 0.854%; in assay [4] it was 9.04%; with Trypanosoma cruzi, -0.781%; in assay [5] it was 0.833%. Further, the Percent Effect in [6] is 18%; in the assay filed under Homo sapiens, 13.2%; in assay [7] it was 3.96%; in [8], -3.66%; in [9], -1.08%.

In the case of `CCCc1nc(C)cc(N2CCC3(CCC(=O)N(CC4CC4)C3)CC2)n1`, the Percent Effect was -2.3% in assay [1]; 8.11% in assay [2]; -0.987% in [3]; 3.81% in [4]; -3.03% with Trypanosoma cruzi; 3.23% in [5]. Besides, the Percent Effect in assay [6] is 8.67%; in the assay filed under Homo sapiens, 1.04%; in assay [7] it was -5.38%; in assay [8], 13.6%; in assay [9], -4%.

As to `OC(CN1CCN(c2ncccn2)CC1)c1cccc(F)c1` (stereo unspecified), the Percent Effect in assay [1] is -2.83%; in assay [2], 13.5%; in [3], -5.06%; in assay [4], 19.1%; in the assay with Trypanosoma cruzi it was 4.99%; in assay [5], 16.6%. Besides, the Percent Effect was 2.49% in [6]; 20.5% in the assay listed under Homo sapiens; 6.45% in assay [7]; 16.1% in assay [8]; -5.42% in [9].

For `COc1cc(CN(C(=O)Nc2cccnc2OC)C2CC2)ccc1O`, the Percent Effect was -3.67% in [1]; 2.6% in assay [2]; 7.29% in [3]; 11.9% in [4]; -2.25% with Trypanosoma cruzi; -0.712% in assay [5]. The Percent Effect in assay [6] is 5.91%; in the assay filed under Homo sapiens, 23.5%; in assay [7], 3.88%; in assay [8] it was 12.2%; in assay [9], -4.72%.
